Reference: PubChem BioAssay AID463193 (University of Pittsburgh Molecular Library Screening Center, 2010)
About 1,900 (1%) of roughly 190,000 compounds were called active.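 How the source made its calls: active means percentage of spot-positive cells more than 3 SD above its plate mean, without a fluorescence outlier flag or 80% toxicity; inconclusive means no clear call, values can overlap the other calls; inactive means the rest.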 The list comes from a sample in which actives are over-represented; it also holds similar structures and randomly drawn compounds.

Assay: GFP-LC3 puncta formation changes – imaging, high-content, MEF GFP-LC3, primary screen (AID 463193);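 on % cells with GFP-LC3 spots: spot-positive cell cutoff set from DMSO-treated cells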;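 on toxicity: cell loss after 18 h compound exposure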
Details: autophagy, at 10 µM; % cells with GFP-LC3 spots: stronger effect = higher value; toxicity: measured here: cell loss, nuclei count

SMILES	% cells with GFP-LC3 spots	toxicity [%]
COc1ccc2c(c1)CCc1c(C(=O)N3CCc4ccccc4C3)noc1-2	1.3% (inactive)	5.85
COC(=O)c1c(C)[nH]c(C)c1-c1ccc([N+](=O)[O-])cc1	18.2% (inactive)	38.9
CCC(C)NC(=O)/C=C/c1ccc(S(=O)(=O)NCc2ccco2)cc1 (centres undefined)	13.9% (inactive)	-4.92
Cc1c(/C=N/N2C(=O)C3C4C=CC(C4)C3C2=O)c2ccccc2n1C (centres undefined)	7.41% (inactive)	-40.2
O=[N+]([O-])c1ccc(Sc2n[nH]c(-c3ccco3)n2)nc1	0% (inactive)	4.9
CCNC(=O)COC(=O)/C=C/c1c(C)nn(Cc2cccc(OC)c2)c1Cl	10.7% (inactive)	15.5
CCOc1cc(NC(=O)c2ccccn2)c(OCC)cc1NC(=O)c1ccc(OC)cc1	2.17% (inactive)	23.7
CCCCc1ccc(NC(=S)N2CCCC(CO)C2)cc1 (centres undefined)	11.5% (inactive)	11.5
CCN1CCN(C(c2cccnc2)c2cc(Cl)c3cccnc3c2O)CC1 (centres undefined)	0.145% (inactive)	15.1
CCc1ccc(NC(=O)Cn2nc(C)c([N+](=O)[O-])c2C)cc1	13.4% (active)	38.8
CSc1ccc(/C=N\NC(=O)CC(=O)NC(C)C)cc1	3.73% (inactive)	6.35
Cc1ccc(CC(=O)Nc2ccc(OC(F)F)c(Cl)c2)cc1C	6.36% (inactive)	-11.9
COc1ccc(/C=C/C(=O)NC(=S)NN2CCCCC2c2cccnc2)cc1 (centres undefined)	2.8% (inactive)	2.51
OCC1(CCc2ccccc2)CCN(Cc2ccc3nsnc3c2)CC1	0.559% (inactive)	0.377
O=C(c1cccc(C(=O)N2CCc3ccccc32)n1)N1CCc2ccccc21	7.33% (inactive)	25.5
O=C(NNC1CC(=O)N(c2cccc(Cl)c2)C1=O)c1cccnc1 (centres undefined)	14.6% (inactive)	-11.8
COc1ccc(C(=O)Nc2ccc(F)cc2F)cc1	8.35% (inactive)	1.69
Cc1ccc(NC(=O)CN2CCCCC2)c2c1CC(C)(C)O2	4.85% (inactive)	-23.6
COc1ccc(C(=O)Nc2ccc(NC(=O)C(C)C)nc2)cc1	4.13% (inactive)	-1.69
CC(=O)N/N=C(\C)c1ccc(Br)cc1Br	20.7% (inactive)	2.43
CSc1ncnc2sc(C)c(C)c12	10.2% (inactive)	24.5

SMILES	% cells with GFP-LC3 spots	toxicity [%]
CC(C)(C)NC(=O)NC(=O)CN1CCC(Cc2ccccc2)CC1	8.11% (active)	52.4
CN(C)S(=O)(=O)c1ccc2oc(SCC(=O)Nc3ccccc3F)nc2c1	0.884% (inactive)	-4.66
Nc1nc(NC(=O)/C=C/c2ccccc2)nn1-c1ccccc1	7.01% (inactive)	2.03
Cc1c(Br)c([N+](=O)[O-])nn1CC(=O)N1CCN(Cc2ccccc2)CC1	3.58% (inactive)	7.29
CC(C)(C)NC(=O)CN(C(=O)c1csnn1)c1ccccc1-c1ccccc1	8.79% (active)	5.01
O=C(CSc1nc2[nH]ncc2c(=O)n1-c1ccccc1)N1CCCc2ccccc21	6.24% (inactive)	17.2
Cc1occc1C(=O)N1CCCc2ccccc21	12.6% (inactive)	-3.33
Cc1c(Cl)cccc1NC(=O)CSc1ccc(-c2cccnc2)nn1	0.277% (inactive)	-2.28
O=C(NCc1ccncc1)C(=O)NCc1ccco1	0.301% (inactive)	-9.14
Cc1ccc(NC(=O)CN(C)Cc2ccc(F)cc2)c([N+](=O)[O-])c1	5.2% (inactive)	3.98
C/C(=N/O)c1ccc(N2C(=O)C3C4C=CC(C3C2=O)C2C3C(=O)N(c5ccc(/C(C)=N/O)cc5)C(=O)C3C42)cc1 (centres undefined)	11.7% (inactive)	14.4
Cc1cc(C)c(S(=O)(=O)NCCCN2CCOCC2)cc1Br	19.8% (active)	9.5
Cc1ccc(NC(=O)NC2CCCCC2)cc1S(=O)(=O)N1CCOCC1	9.14% (inactive)	-3.67
COc1ccc(C(=O)Nc2cccc(S(C)(=O)=O)c2)cc1	7.34% (inactive)	2.69
CCC(CC)NC(=O)CSc1nnc(-c2c[nH]c3ccccc23)o1	15.7% (inactive)	28.2
CN(c1ccccc1)c1ccc(/C=c2\s/c(=C(/C#N)C(=O)C(C)(C)C)n(Cc3ccco3)c2=O)cc1	71.3% (active)	-2.03
O=c1c2ccccc2nc(CSc2nnnn2-c2ccccc2)n1-c1ccccc1	39.8% (active)	-13.7
CCCc1nc(NCc2ccc3c(c2)OCO3)c2nnn(Cc3ccccc3Cl)c2n1	15.7% (active)	5
CNc1nccc(-c2ccc(Cl)cc2)c1C#N	0.668% (inactive)	-6.73
CCOC(=O)CC(=O)CSc1nc(-c2ccccc2)cc(-c2ccc(Cl)cc2)c1C#N	3.63% (inactive)	-4.4
CCOc1cc(NC(=O)c2cnccn2)c(OCC)cc1NC(=O)c1ccc(C)cc1	16.1% (active)	-0.236
